This is an account of results in ChEMBL document CHEMBL3988442, “University of Dundee, Small-Polar-MMV Screening Library” (2021).

One assay addresses T1, Aspartate--tRNA(Asp/Asn) ligase (Mycobacterium tuberculosis (strain ATCC 25618 / H37Rv)) (UniProt P9WFW3).
T1 sequence (whole entry): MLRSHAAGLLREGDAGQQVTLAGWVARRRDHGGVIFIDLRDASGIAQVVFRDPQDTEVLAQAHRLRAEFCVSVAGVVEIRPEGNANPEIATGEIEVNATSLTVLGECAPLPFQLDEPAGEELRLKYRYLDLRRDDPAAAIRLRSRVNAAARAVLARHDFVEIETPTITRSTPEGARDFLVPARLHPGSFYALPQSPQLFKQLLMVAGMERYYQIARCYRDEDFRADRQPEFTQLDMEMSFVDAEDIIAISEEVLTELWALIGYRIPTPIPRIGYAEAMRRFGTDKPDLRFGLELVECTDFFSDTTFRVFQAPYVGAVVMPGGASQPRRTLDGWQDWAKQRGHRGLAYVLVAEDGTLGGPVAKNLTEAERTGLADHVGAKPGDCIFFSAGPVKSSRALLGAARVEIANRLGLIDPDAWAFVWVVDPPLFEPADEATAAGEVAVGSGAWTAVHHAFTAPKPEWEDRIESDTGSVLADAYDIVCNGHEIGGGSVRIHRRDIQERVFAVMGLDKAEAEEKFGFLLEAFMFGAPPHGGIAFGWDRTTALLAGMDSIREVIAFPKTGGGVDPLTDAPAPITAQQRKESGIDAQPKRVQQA
The assay can be described thus: Assay for Asp RNA synthetase-1 from Mycobacterium tuberculosis. The class given is functional. Set-up: scale not given: direction of the effect not stated beside the values. To be noted: 30 µM.
For the molecule `CCc1c(C(=O)NC2CCS(=O)(=O)C2)cnn1-c1ccc(F)cc1` (configuration not stated), the Percent Effect is -1.69%.

For the molecule `CN(C)C(=O)N[C@@H]1CN(Cc2ccc3c(c2)OCO3)[C@@H]2CCCO[C@@H]21`, the Percent Effect was -0.291%.

Turning to `CCn1ccnc1CN1CCN(Cc2ccc(C#N)cc2)CC1`, the Percent Effect is -0.278%.

Take `Cc1nc(-c2ccc(C(=O)O)cc2)cc(C2CCN(C(C)C)C2)n1` (configuration not stated): the Percent Effect is 2.34%. For the molecule `CC(NC(=O)C1=NN(C)C(=O)CC1)c1ccc(Cl)cc1Cl` (configuration not stated), the Percent Effect is -11.1%.

Regarding `COc1cc(CNC2CCc3nc(C(C)C)nn3C2)cc2c1OCO2` (configuration not stated), the Percent Effect amounted to 1.32%. On the same count and under the same terms, then `Cc1cc(-c2nn(C)c(Cl)c2CN2CCOCC(O)C2)no1` (configuration not stated), with -2.42%; and `CN(C)C[C@H]1OC[C@@H]2CCN(C(=O)c3ccco3)C[C@@H]21`, with -2.13%. For `COCCc1noc(CNC2CCc3nc(C(C)C)nn3C2)n1` (configuration not stated), the Percent Effect amounted to 3.49%. Turning to `CC(=O)N1CCC(Cc2cnc(-c3c(C)nn(C)c3C)cn2)C1` (configuration not stated), the Percent Effect is -3.46%. On the same count and under the same terms, the value for `O=C([C@H]1CCCO1)N1CCCC2(CCN(Cc3ccncc3)C2=O)C1` (some centres not stated) was 3.8%.

In the case of `CN(Cc1ccc2c(c1)OCCO2)C(=O)Cn1ccccc1=O`, the Percent Effect was -7.28%. In the case of `COc1ccc(F)cc1C(C)NC(=O)Nc1nnc(C)s1` (configuration not stated), the Percent Effect was -0.889%.

Take `Cc1c(Br)cccc1C(=O)NC(C)CN1CCCC1=O` (configuration not stated): the Percent Effect was -1.01%. The same measure, in the same setting: then `COc1cc(C)nc(N2CCN(C(=O)CNC(C)(C)C)CC2)n1`, with -2.1%. On to `CN1CC(=O)N(c2ccccc2)CC12CCN(CC1CC1)C2` (configuration not stated), for which the Percent Effect came out at 3.68%. Still for that read-out and setting: the value for `CC(Cc1ccco1)NC(=O)Nc1ccc(S(C)(=O)=O)nc1` (configuration not stated) was 1.12%. The same measure, in the same setting: then `O=C(c1cnc(-c2cccs2)s1)N1CCCN2CCCC2C1` (configuration not stated), with 8.86%; and `CCc1c(C)nn(CCNC(=O)C2CCCN(C(=O)N(C)C)C2)c1C` (configuration not stated), with -4.11%; and `Cn1cnnc1C1CCCN(C(=O)NCc2cc[nH]n2)C1` (configuration not stated), with 4.95%. Still for that read-out and setting: the value for `CC(=O)NCCNC(=O)c1cnc(-c2ccccc2)nc1` was 4.64%.

The target of a further assay is Shiga toxin 2 (Escherichia coli O157:H7) (UniProt P09385+P09386). The assay can be described thus: E. coli 0.157:H7 Shiga Toxin SOP - stx2 screening assay. In kind it is functional. Set-up: scale not given: direction of the effect not stated beside the values. To be noted: 30 µM.
`O=C(NCCCn1nc2ccccn2c1=O)NC1CCC(O)CC1` (configuration not stated): the Percent Effect was -44.5%. Same read-out and setting: the value for `Cc1ccc(C(=O)N2CCc3c(CNS(C)(=O)=O)cncc3C2)o1` was -21%; that for `Cc1cccc(CN2CCc3c(nc(N4CCCCC4C)[nH]c3=O)C2)n1` (configuration not stated) was 21.7%; that for `Cc1cnn(CC2CCCCN2C(=O)c2ccc3nnc(C)n3c2)c1` (configuration not stated) was 21.9%. As for `CC(C)(C)c1cn2nc(N3CCC[C@@H]3CO)sc2n1`, the Percent Effect is -8.45%. Turning to `Cc1nc(C)n(CC2CN(Cc3cccnc3)CCO2)n1` (configuration not stated), the Percent Effect was 26.5%.

For `CC(C)NC(=O)N1CCC2(COCc3cnc(-c4cccnc4)nc32)C1` (configuration not stated), the Percent Effect was 2.56%. The same measure, in the same setting: the value for `CC(=O)N1CCCC1c1cccc(Cc2ccc(F)cc2)n1` (configuration not stated) was 5.81%; that for `CS(=O)(=O)N1CC[C@H]2C[C@@H](C(=O)N3CCOCC3)O[C@@H]2C1` was 5.94%. As to `COc1ccc(F)cc1C(C(=O)O)N1CCSCC1` (configuration not stated), the Percent Effect was 9.21%. Still for that read-out and setting: then `CCn1nc2c(cc1=O)CN(CC(=O)Nc1nc(C)c(C)s1)CC2`, with -30.8%.

Take `COc1cccc(C)c1C(=O)N1C[C@@H](CN(C)C)[C@@H](CO)C1`: the Percent Effect was -14.7%.

For `CC(=O)c1cccc(OCCCC(=O)N(C)CCc2ccncc2)c1`, the Percent Effect is -45.6%. Turning to `O=C(c1cc(F)ccc1F)C1CCN(C(=O)c2cccnc2O)CC1`, the Percent Effect was determined as 27.8%.

Consider `CCOc1ccc2[nH]c(=O)c(CN3CCC(O)CC3)cc2c1`, for which the Percent Effect was -8.86%. Still for that read-out and setting: then `CCOCCN1CCN(Cc2nnc(C3CC3)o2)CC1CC` (configuration not stated), with -12.2%. For the molecule `NC(=O)NCC(=O)N1C[C@H]2CC[C@@H]1CN(Cc1ccccc1)C2`, the Percent Effect was -8.55%. Take `CCn1c(C)nnc1CN(C)C1CCN(Cc2nccn2C)C1` (configuration not stated): the Percent Effect was -37.8%. The same measure, in the same setting: then `CCn1c(C(=O)N2CCN(C(=O)COC)CC2)cc2ccccc21`, with -41.5%; and `CCc1c(C(=O)NC2CCS(=O)(=O)C2)cnn1-c1ccc(F)cc1` (configuration not stated), with 9.21%; and `CN(C)C(=O)N[C@@H]1CN(Cc2ccc3c(c2)OCO3)[C@@H]2CCCO[C@@H]21`, with -7.65%. As for `CCn1ccnc1CN1CCN(Cc2ccc(C#N)cc2)CC1`, the Percent Effect is -29.2%.

Regarding `Cc1nc(-c2ccc(C(=O)O)cc2)cc(C2CCN(C(C)C)C2)n1` (configuration not stated), the Percent Effect was -5.82%. For `CC(NC(=O)C1=NN(C)C(=O)CC1)c1ccc(Cl)cc1Cl` (configuration not stated), the Percent Effect was -19.3%.

As for `COc1cc(CNC2CCc3nc(C(C)C)nn3C2)cc2c1OCO2` (configuration not stated), the Percent Effect was determined as 15.4%. As for `Cc1cc(-c2nn(C)c(Cl)c2CN2CCOCC(O)C2)no1` (configuration not stated), the Percent Effect was found to be 16.3%. In the case of `CN(C)C[C@H]1OC[C@@H]2CCN(C(=O)c3ccco3)C[C@@H]21`, the Percent Effect is -9.03%.

With `COCCc1noc(CNC2CCc3nc(C(C)C)nn3C2)n1` (configuration not stated), the Percent Effect was 9.38%. In the case of `CC(=O)N1CCC(Cc2cnc(-c3c(C)nn(C)c3C)cn2)C1` (configuration not stated), the Percent Effect was -8.45%. Regarding `O=C([C@H]1CCCO1)N1CCCC2(CCN(Cc3ccncc3)C2=O)C1` (some centres not stated), the Percent Effect is -9.24%. As for `CN(Cc1ccc2c(c1)OCCO2)C(=O)Cn1ccccc1=O`, the Percent Effect is -21.6%.
